Screens as filed in PubChem.
ADAM10 inh: human ADAM10 inhibitors, primary screen, biochemical, QFRET, HTS. Disintegrin and metalloproteinase domain-containing protein 10 (Homo sapiens), O14672. recombinant ADAM10, EDANS/DABCYL FRET peptide cleavage, 3 h. inhibition, % at 7 µM. 370,000 compounds, 0.62% hits. AID 720582, 2013;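 active means inhibition above a per-campaign cutoff equal to the mean of compounds falling between control-based bounds plus 3 SD, cut at about 20% in these data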
Target sequence (O14672 214-748 limits assumed): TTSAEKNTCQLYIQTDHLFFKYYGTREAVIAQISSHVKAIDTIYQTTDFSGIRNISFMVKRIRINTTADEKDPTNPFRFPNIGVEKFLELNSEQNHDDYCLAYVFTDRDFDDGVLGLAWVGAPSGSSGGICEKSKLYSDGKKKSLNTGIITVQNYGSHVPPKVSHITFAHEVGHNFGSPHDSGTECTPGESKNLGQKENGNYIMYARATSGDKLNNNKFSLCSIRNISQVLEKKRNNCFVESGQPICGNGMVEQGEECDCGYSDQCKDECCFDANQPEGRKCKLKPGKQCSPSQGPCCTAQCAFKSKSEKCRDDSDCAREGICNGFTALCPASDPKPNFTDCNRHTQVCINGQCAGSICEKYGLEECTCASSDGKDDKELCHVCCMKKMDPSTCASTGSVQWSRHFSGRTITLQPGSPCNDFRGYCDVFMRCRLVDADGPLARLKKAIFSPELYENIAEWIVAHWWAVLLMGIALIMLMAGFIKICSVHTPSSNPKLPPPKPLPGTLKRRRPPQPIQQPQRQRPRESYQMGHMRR
FAS TE block: FAS thioesterase domain inhibitors, primary screen, biochemical, fluorescence intensity, uHTS | recombinant FAS-TE, OMFH fluorogenic substrate, fluorescence endpoint | Fatty acid synthase (Homo sapiens), P49327 | inhibition, % at 15 µM | 360,000 compounds, 0.67% hits;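 active means compounds whose normalised, plate-corrected inhibition of enzyme fluorescence in the single-dose primary screen is 50% or more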
NR3A LBD binder: binders of NR3A ligand-binding domain, primary screen, biophysical, differential scanning fluorimetry, uHTS; Glutamate receptor ionotropic, NMDA 3A (GRIN3A) ligand-binding domain; NR3A LBD differential scanning fluorimetry, Tm shift; 0% = protein alone, 100% = glycine-bound protein; Tm shift relative to glycine control, % at 25 µM; 340,000 compounds, 2.5% hits;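 active means melting temperature shift of at least 10% of the positive control shift, at one fixed dose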
ADAM17 inh: ADAM17 inhibitors, primary screen, biochemical, QFRET; Disintegrin and metalloproteinase domain-containing protein 17 (Homo sapiens), P78536; recombinant ADAM17, EDANS/DABCYL FRET peptide cleavage; inhibition, % at 6.95 µM; 370,000 compounds, 0.83% hits; AID 720648, 2013;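 active means inhibition above the mean of compounds lying between control limits plus 3 SD, set per campaign, cut at about 8.5% in these data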
KLK7 zymogen act: proKLK7 zymogen activators, primary screen, biochemical, fluorescence intensity; activation, % at 7 µM; 370,000 compounds, 0.9% hits; AID 652039, 2013; Kallikrein-7 (Homo sapiens), P49862; purified proKLK7, EDANS-DABCYL substrate fluorescence; 100% is mature enzyme control, 0% vehicle;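 active means activation above the mean of all tested compounds plus 3 SD, computed per campaign excluding outliers beyond control limits, cut at about 13% in these data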
ADAM10 confirm: human ADAM10 inhibitors, confirmation, biochemical, QFRET, triplicate. inhibition, % at 6.95 µM. 2,100 compounds, 1% hits. ADAM10 QFRET peptide cleavage, EDANS fluorescence. shares compounds with ADAM10 inh;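 active means inhibition above about 20% chosen separately for each screening run, limit read from the data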
ADAM17 ctr: ADAM17 inhibitors, counter-screen for ADAM10 exosite inhibitor project, biochemical, QFRET, high throughput | shares compounds with ADAM10 inh | ADAM17 QFRET peptide cleavage, EDANS fluorescence | inhibition, % at 6.95 µM | 2,100 compounds, 0.5% hits | AID 743214, 2013;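 active means mean triplicate inhibition above the solvent-only control wells' mean plus 3 SD, cut at about 12% in these data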
ADAM10 ctr: ADAM10 inhibitors, counter-screen for ADAM17 exosite inhibitor project, biochemical, FRET, human ADAM10; shares compounds with ADAM17 inh; recombinant ADAM10, EDANS/DABCYL FRET peptide cleavage, 3 h; AID 743256, 2014; inhibition, % at 6.95 µM; 2,900 compounds, 47% hits;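 active means mean inhibition over the triplicate runs exceeds the activity threshold set in the earlier primary screen, cut at about 20% in these data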
ADAM17 confirm: ADAM17 inhibitors, hit retest, confirmation, biochemical, QFRET peptide cleavage; shares compounds with ADAM17 inh; recombinant ADAM17, EDANS/DABCYL QFRET peptide cleavage; inhibition, % at 6.95 µM; 2,900 compounds, 65% hits; AID 743257, 2014;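 active means mean inhibition across replicates above the hit cutoff set in the primary screen, cut at about 8.5% in these data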
Numbers stand for hits; - = inactive; . = no result given. Rows were chosen to be rich in hits. Some 4.6% of all compounds tested hit in one or more screens of this group.

SMILES	ADAM10 inh	FAS TE block	NR3A LBD binder	ADAM17 inh	KLK7 zymogen act	ADAM10 confirm	ADAM17 ctr	ADAM10 ctr	ADAM17 confirm
CCCCC[C@@H](C)N1C[C@@H](COCc2ccccc2)Oc2cc(N3CCC[C@H]3C(N)=O)ccc2S1(=O)=O	28	-	.	16	-	-	-	22	14
O=C(COC(=O)c1cccc(NS(=O)(=O)c2ccc(F)c(F)c2)c1)NC(=O)NC1CCCCC1	28	-	23	13	-	-	-	-	10
CCCCC[C@H](C)N1C[C@@H](COCc2ccccc2)Oc2cc(N3CCC[C@H]3C(N)=O)ccc2S1(=O)=O	22	-	.	11	-	-	-	39	23
C=CCNC(=S)N(C)[C@H]1C[C@H]2c3[nH]c4c(-c5ccccc5)cccc4c3CCN2C(=O)[C@H]1[C@H](C)O	-	.	.	-	-	.	.	.	.
N=c1c2c(ncn1Cc1ccco1)Oc1ccc3ccccc3c1C2c1ccccc1 (stereo not given)	20.0	-	-	11.3	-	-	-	-	11.6
CCOC(=O)c1c(C)c2c(=O)[nH]cnc2n1-c1ccccc1	-	-	-	-	-	.	.	.	.
C=CCc1cccc(CNc2nc3ccccc3n2CCC)c1O	35	-	-	14	-	-	-	42	23
Cc1cccc(C2CC(c3ccccc3)=NN2c2ccc(S(N)(=O)=O)cc2)c1 (stereo not given)	-	-	.	-	-	.	.	.	.
O=C(Nc1cnn(Cc2ccc(F)cc2)c1)C(c1ccccc1)c1ccccc1	23	-	20	14	-	-	-	22	14
N/C(=N\S(=O)(=O)c1cc(C(F)(F)F)cc(C(F)(F)F)c1)c1ccc(Cl)cc1	22.6	-	18.6	9.7	-	-	-	44.8	18.8
C#CCN(C[C@@H]1[C@@H](OC(=O)NCc2ccc(OC)c(OC)c2)[C@@H](OC(=O)NCc2ccc(OC)c(OC)c2)CN(C(=O)OC(C)C)N1C(=O)OC(C)C)S(=O)(=O)c1ccc(C)cc1	26.9	-	.	11.2	-	-	-	43.2	22.1
COc1cc(NC2c3ccccc3C(=O)N2Cc2ccccc2Cl)cc(OC)c1 (stereo not given)	-	-	-	-	-	.	.	.	.
Cc1[nH]nc2c1C(c1cccc(C(F)(F)F)c1)N(Cc1ccccc1)C2=O (stereo not given)	-	.	.	-	-	.	.	.	.
COc1ccc(Cn2nnnc2C(C(C)C)N(Cc2ccco2)Cc2cccs2)cc1 (stereo not given)	20	-	-	13	-	-	-	20	13
CC1CCN(Cc2c(C(=O)N/N=C/c3ccccc3O)nnn2-c2nonc2N)CC1	-	-	-	-	-	.	.	.	.
C(=C\c1ccccc1)/CN1CCN(C(c2ccccc2)c2nnnn2-c2ccc3c(c2)OCCO3)CC1 (stereo not given)	29.4	-	.	13.6	-	-	-	19.8	9.9
CC(C)(C)c1ccc(-c2nnc(SCc3cccc4ccccc34)n2Cc2ccco2)cc1	-	.	.	-	-	.	.	.	.
O=C1N(Cc2ccccc2)c2ccccc2C12CCCc1sc(CCc3ccccc3)nc12 (stereo not given)	-	.	.	-	-	.	.	.	.
Cc1ccccc1Cn1ccc2ccc(-c3ccc4ccn(Cc5ccccc5)c4c3)cc21	-	.	.	-	-	.	.	.	.
Cc1ccc(Nc2cc(C)nc(-c3ccccc3O)n2)cc1	-	-	-	-	-	.	.	.	.
CC(=O)C(N=Nc1ccccc1)(Sc1nnc(-c2ccccc2)n1-c1ccccc1)C(C)=O	26	-	-	14	-	-	-	-	10
CCCCC[C@@H](C)N1C[C@H](COCc2ccccc2)Oc2cc(N3CC[C@@H](O)C3)ccc2S1(=O)=O	22	-	.	9.9	-	-	-	40	24
COc1ccc(/C=C2\SC(=S)N(CCCC(=O)Nc3ccc(O)cc3)C2=O)cc1	-	-	-	-	-	.	.	.	.
O=C(Nc1ccc(Cl)cc1Cl)O[C@@H]1CC[C@@]23CCCN2C(=O)CCC[C@H]3C1	-	.	.	-	.	.	.	.	.
CCCC[C@H]1C2CC(OC(=O)Nc3ccc4c(c3)OCO4)C(C2)[C@H]2CCCCN21 (stereo not given in full)	-	.	.	-	-	.	.	.	.
SMILES	ADAM10 inh	FAS TE block	NR3A LBD binder	ADAM17 inh	KLK7 zymogen act	ADAM10 confirm	ADAM17 ctr	ADAM10 ctr	ADAM17 confirm
COc1cc(OC)c(OC)cc1C#N	-	-	-	-	-	.	.	.	.
Cc1c(C)c2c(OCC(=O)NCc3ccncc3)cc3c(c2oc1=O)CCC(C)(C)O3	-	-	-	-	-	.	.	.	.
CCCCCCc1cc2cc(-c3nnc(-c4cc(OC)c(OC)c(OC)c4)o3)c(=O)oc2cc1O	.	.	-	.	.	.	.	.	.
O=c1[nH]nc(-c2ccc(NCCO)c([N+](=O)[O-])c2)c2ccccc12	-	-	-	-	-	.	.	.	.
O=[N+]([O-])c1ccc(S(=O)(=O)Nc2ccc(-c3csc(-c4ccccc4)n3)cc2)cc1	34	.	.	17	-	-	-	34	17
COc1cccc(/C=C2\SC(=S)NC2=O)c1OS(=O)(=O)c1ccc(NC(C)=O)cc1	-	-	-	-	-	.	.	.	.
Cc1ccc(N(CCC(=O)O)S(=O)(=O)c2ccc(C)cc2)cc1	-	-	-	-	-	.	.	.	.
COc1ccc(CNC(=O)c2cc3c(=O)n4cccc(C)c4nc3n(CC3CCCO3)c2=N)cc1 (stereo not given)	-	-	-	-	-	.	.	.	.
C#CCN(C[C@@H]1[C@@H](OC(=O)NC2CCCC2)[C@@H](OC(=O)NC2CCCC2)CN(C(=O)OC(C)C)N1C(=O)OC(C)C)S(=O)(=O)c1ccc(C)cc1	32.5	-	.	15.1	-	-	-	54.1	21.2
O=C(CN(Cc1cccs1)S(=O)(=O)c1ccc(S(=O)(=O)NC2CCCCC2)cc1)Nc1ccccc1	36	-	13	17	-	-	-	50	25
Nc1cccc(Oc2c(F)c(F)c(Oc3cccc(N)c3)c(F)c2F)c1	23.0	-	22.8	9.2	-	-	-	40.8	20.4
